# “And” between values parts separate entries of the source, which are not always exact repeats. Identical values can stand only once. Inconclusive results are not listed. More than one record can exist for a structure, and the calls need not agree. The source made the active and inactive calls. The calls were made as follows, unless noted: active = hit-call score of the fitted dose curve at least 0.9, where 1 is the maximum; inconclusive = response in the unintended direction; inactive = score below 0.9.
# Assays:
# [1] = CCTE_Padilla_ZF_144hpf_TERATOSCORE: (Legacy) CCTE's 144 Hour Post-fertilization zebrafish Assay Teratoscore, Padilla Lab (AID 2283679; active = hit-call score of the fitted dose curve at least 0.9, where 1 is the maximum; inactive = score below 0.9;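 as to AC50: zebrafish embryos with chorions exposed by immersion from 6-8 hpf to 5 dpf with daily renewal; teratogenicity score from eye scoring of death hatching and malformations at 144 hpf; higher score means more developmental defects relative to DMSO baseline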)
# Method in brief: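 Larvae scored by eye at 144 hpf for death, hatching and malformations after a day in clean Hanks'. Before that, daily-renewed exposure at 80 uM (0.4% DMSO, 26C) from roughly 6-8 hpf through 5 dpf, 4 embryos per chemical.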
# [2] = STM_H9_CystineISnorm_perc: Stemina devTOX quickPredict H9 human embryonic stem cell (hESC)-based Assay for Cystine (CYSS) Metabolite Biomarker, Normalized (AID 2283713; active = hit-call score of the fitted dose curve at least 0.9, where 1 is the maximum; inactive = score below 0.9)
# Method in brief: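 UPLC-HRMS read-out: endogenous cystine peak area in spent medium, normalized to isotope-labeled internal standard and to median of 0.1% DMSO controls. Pluripotent H9 cells, 72h exposure, daily medium/compound replenishment; medium from last 24h sampled.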
# [3] = STM_H9_OrnCyssISnorm_ratio: Stemina devTOX quickPredict H9 human embryonic stem cell (hESC)-based Assay for Ornithine (ORN):Cystine (CYSS) Ratio (AID 2283714)
# Method in brief: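 UPLC-HRMS of spent media: ORN/CYSS ratio of internal-standard-normalized percentages, DMSO (0.1%) baseline. Pluripotent H9 hESCs, 72h exposure, daily re-dosing with fresh media; last 24h media collected.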
# [4] = CEETOX_H295R_MTT_cell_viability: Viability Assessment in the CeeTox HT-H295R MTT Assay (AID 2283718; active = hit-call score of the fitted dose curve at least 0.9, where 1 is the maximum; inactive = score below 0.9)
# Method in brief: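 Human H295R adrenal cells, prestimulated 48 h with 10 uM forskolin, were exposed 48 h to chemicals in 0.1% DMSO. Viability was measured in the same wells by MTT (0.5 mg/ml, 4 h, 37 C), absorbance 570/650 nm, as percent of controls.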
# [5] = Tanguay_ZF_120hpf_ActivityScore_legacy: (Legacy) Oregon State University Tanguay Lab 120 Hour Post-fertilization zebrafish Assay Score for Activity (AID 2283742);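 as to AC50: dechorionated Tropical 5D wild-type zebrafish embryos held singly per well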
# Method in brief: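 Dechorionated 5D embryos, one per well, static exposure 6–120 hpf, 28C, sealed and dark; final DMSO 0.64% (vol/vol). Brightfield binary scoring of mortality plus 18 endpoints; gain-of-signal fit versus DMSO baseline.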
# [6] = target: Luciferin 4-monooxygenase (Photinus pyralis) (UniProt P08659); assay: CCTE_Simmons_QuantiLum_inhib_2: CCTE's Firefly Luciferase Inhibition Assay, Simmons Lab (AID 2283767);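 as to AC50: potency for inhibitors that lower luciferase luminescence relative to DMSO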
# Method in brief: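 Cell-free QuantiLum luciferase, 5 ng/well; compounds 5 nM–87.5 uM final, 8 conc, 0.5% DMSO; 30 min, 37C, dark. Detection reagent (150 uM D-luciferin, 147 uM dATP, CoA, DTT, pH 7.8 final) injected per well, kinetic luminescence. Triplicate biological replicates.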
# [7] = test system: chicken Androgen Receptor (AR), gene 422165; assay: ATG_chAR_XSP1: Attagene TRANS-FACTORIAL Multi-Species (XSP1) HepG2 Assay for chicken Androgen Receptor (AR) (AID 2283768)
# Method in brief: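 Reporter mRNA read by RT-PCR with fluorescent labelling and capillary electrophoresis 24 h after chemical dosing of transiently transfected HepG2 cells. Chicken AR-Gal4 chimera, partially stimulated with 3 nM 6-alpha-fluorotestosterone; activity fitted upward relative to DMSO.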
# [8] = test system: zebrafish Androgen Receptor (AR), gene 100005148; assay: ATG_zfAR_XSP1: Attagene TRANS-FACTORIAL Multi-Species (XSP1) HepG2 Assay for zebrafish Androgen Receptor (AR) (AID 2283771)
# Method in brief: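 Gain-of-signal versus DMSO was measured as reporter transcripts quantified by RT-PCR, fluorescent labelling and capillary electrophoresis after 24 h chemical exposure. The cells were HepG2 expressing a chimeric zebrafish AR-GAL4, co-stimulated with 3 nM 6-alpha-fluorotestosterone.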
# [9] = test system: zebrafish Estrogen Receptor (ESR2B), gene 317733; assay: ATG_zfER2b_XSP1: Attagene TRANS-FACTORIAL Multi-Species (XSP1) HepG2 Assay for zebrafish Estrogen Receptor (ESR2B) (AID 2283773)
# Method in brief: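 Multiplexed TRANS format in transfected HepG2 liver cells, chimeric NR-Gal4 from zebrafish ESR2B. 24 h dosing; medium contains 3 nM 6-alpha-fluorotestosterone. mRNA induction by RT-PCR/CE, positive direction vs DMSO.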
# [10] = test system: Thyroperoxidase (TPO), gene 445522; assay: CCTE_Simmons_GUA_TPO: CCTE's Guaiacol Assay for Thyroperoxidase (TPO) Inhibition, Simmons Lab (AID 2283750)
# Method in brief: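 Porcine thyroid microsomes (25 ug) in 200mM potassium phosphate, preincubated 30 s at 37C with compound (8 concentrations, 5 nM–87.5 uM) and 35mM guaiacol; 1mM H2O2 starts reaction. Absorbance change at 450nm over first 80 s; loss of signal versus DMSO, three replicates.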
# [11] = ArunA_CellTiter_hNC: Viability Assessment in the ArunA Biomedical's Oris Neural Crest (hNC) Cell Migration Assay (AID 2283752)
# Method in brief: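 hNC cells (H9 ESC-derived), 60,000/well, Matrigel, LIF + bFGF medium; 16 h 37C attachment; 72 h compound in test medium; CellTiter Aqueous One read-out; loss-of-signal vs DMSO baseline.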
# [12] = ArunA_CellTiter_hNP: Viability Assessment in the ArunA Biomedical's Oris Neural Crest (hNC) Cell Migration Assay (AID 2283753)
# Method in brief: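 Viability read with CellTiter 96 Aqueous One after 72 h chemical exposure of human hNP1 neuroprogenitors, which were plated on Matrigel in LIF/bFGF medium 16 h beforehand. Endpoint fitted in positive direction relative to DMSO.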
# [13] = ArunA_Migration_hNP: ArunA Biomedical's Oris Neuroprogenitor (hNP) Cell Migration Assay (AID 2283754)
# Method in brief: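 Readout is calcein-AM fluorescence (ex494/em517) of cells migrating into the detection zone, relative to DMSO. hNP1 cells (H9-derived) grown on Matrigel behind stoppers 16 h, then stoppers pulled and chemical applied 72 h; cytochalasin D as control.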
# [14] = ArunA_Migration_hNC: ArunA Biomedical's Oris Neural Crest (hNC) Cell Migration Assay (AID 2283755)
# Method in brief: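 Calcein-AM fluorescence (ex494 nm/em 517 nm) in the stopper-defined detection zone quantifies migration of hNC cells after 72 h chemical exposure; 60,000 cells/well plated on Matrigel with LIF and bFGF, 16 h pre-incubation. DMSO baseline.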
# [15] = ArunA_NOG_NucleusCount: ArunA Biomedical's Neurite Outgrowth (NOG) Assay for Nucleus Count (AID 2283756)
# Method in brief: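 Viable neuron count, from Hoechst nuclei passing size and intensity gates, imaged at 20x on differentiated H9-derived human neurons. Exposure lasted 48 h from seeding; activity was scored relative to DMSO.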
# [16] = ArunA_NOG_NeuriteLength: ArunA Biomedical's Neurite Outgrowth (NOG) Assay for Neurite Length (AID 2283757)
# Method in brief: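 Total neurite length per neuron, from traced βIII-tubulin-labelled processes longer than 10 um on viable Hoechst-gated cells, was scored as decrease from DMSO. Cells were hESC (H9)-derived neurons given 48 h chemical exposure immediately after seeding.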
# [17] = ArunA_NOG_NeuritesPerNeuron: ArunA Biomedical's Neurite Outgrowth (NOG) Assay for Neurites Per Neuron (AID 2283758)
# Method in brief: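 Differentiated human H9-derived neurons exposed to chemicals for 48 h from seeding, then stained with Hoechst and βIII-tubulin/DyLight 488. Automated imaging counted neurites (processes >10 um) per valid neuron; loss of signal versus DMSO scored.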
# [18] = ArunA_NOG_BranchPointsPerNeurite: ArunA Biomedical's Neurite Outgrowth (NOG) Assay for Branch Points Per Neurite (AID 2283759)
# Method in brief: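 Automated image analysis traced neurites (processes >10 um) from valid cell bodies after Hoechst and βIII-tubulin staining. hNN cells from H9 embryonic stem cells, 48 h exposure. Fitted bidirectionally against DMSO.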
# [19] = test system: frog Androgen Receptor (AR), gene 399456; assay: ATG_frAR_XSP1: Attagene TRANS-FACTORIAL Multi-Species (XSP1) HepG2 Assay for frog Androgen Receptor (AR) (AID 2283770)
# [20] = target: zebrafish Estrogen Receptor (ESR1), esr1 (gene 259252) (UniProt P57717); assay: ATG_zfER1_XSP1: Attagene TRANS-FACTORIAL Multi-Species (XSP1) HepG2 Assay for zebrafish Estrogen Receptor (ESR1) (AID 2283772)
# Method in brief: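 Reporter mRNA induction, gauged via RT-PCR/capillary electrophoresis fluorescence relative to DMSO controls, in HepG2 cells transiently carrying GAL4-UAS reporter units; 24 h dosing.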
# Luciferin 4-monooxygenase (Photinus pyralis), sequence (P08659 whole entry, looked up): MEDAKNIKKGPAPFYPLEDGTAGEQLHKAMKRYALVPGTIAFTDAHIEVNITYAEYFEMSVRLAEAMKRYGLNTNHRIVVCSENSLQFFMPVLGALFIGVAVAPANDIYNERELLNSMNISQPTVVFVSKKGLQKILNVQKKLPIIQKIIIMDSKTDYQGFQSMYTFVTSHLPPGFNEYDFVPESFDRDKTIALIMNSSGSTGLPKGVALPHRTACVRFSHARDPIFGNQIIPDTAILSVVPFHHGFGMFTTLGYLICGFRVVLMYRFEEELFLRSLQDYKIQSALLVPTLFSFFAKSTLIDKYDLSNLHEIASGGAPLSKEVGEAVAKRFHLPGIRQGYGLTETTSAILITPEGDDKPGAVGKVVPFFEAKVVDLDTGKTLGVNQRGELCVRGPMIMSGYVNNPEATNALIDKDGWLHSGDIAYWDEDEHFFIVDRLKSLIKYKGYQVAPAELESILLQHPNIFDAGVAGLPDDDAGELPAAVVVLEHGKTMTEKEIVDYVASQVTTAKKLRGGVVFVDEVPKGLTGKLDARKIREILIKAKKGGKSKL
# zebrafish Estrogen Receptor (ESR1), esr1 (gene 259252), sequence (P57717 whole entry, looked up, the tested form may be a part): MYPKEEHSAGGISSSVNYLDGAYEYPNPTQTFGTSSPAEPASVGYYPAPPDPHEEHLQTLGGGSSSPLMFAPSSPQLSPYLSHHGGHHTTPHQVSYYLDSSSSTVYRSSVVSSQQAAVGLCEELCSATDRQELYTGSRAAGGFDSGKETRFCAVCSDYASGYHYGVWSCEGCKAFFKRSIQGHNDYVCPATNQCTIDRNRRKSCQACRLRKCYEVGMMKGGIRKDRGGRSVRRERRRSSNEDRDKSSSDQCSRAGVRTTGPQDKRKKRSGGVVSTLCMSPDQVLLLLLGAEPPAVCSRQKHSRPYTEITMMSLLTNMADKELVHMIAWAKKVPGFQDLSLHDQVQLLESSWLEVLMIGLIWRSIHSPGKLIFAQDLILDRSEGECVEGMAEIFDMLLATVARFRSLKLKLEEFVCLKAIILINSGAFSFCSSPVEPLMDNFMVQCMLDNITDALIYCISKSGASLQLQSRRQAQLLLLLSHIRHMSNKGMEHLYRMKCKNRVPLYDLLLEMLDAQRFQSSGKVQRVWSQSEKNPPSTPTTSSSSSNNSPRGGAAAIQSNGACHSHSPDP
structure (smiles),measurement,setting,value
Cc1ccc(N)c(N)c1,AC50,[1],80.4 µM (active)
same,AC50,[2],23.4 µM (active)
same,AC50,[3],22.7 µM (active)
same,outcome,[4],inactive
same,outcome,[5],inactive
same,AC50,[6],0.334 µM (active)
Cn1cc(-c2ccccc2)c(=O)c(-c2cccc(C(F)(F)F)c2)c1,AC50,[1],57 µM (active)
same,outcome,[2],inactive
same,outcome,[3],inactive
same,outcome,[4],inactive
same,outcome,[5],inactive
CCC[CH2][Sn]([Cl])([CH2]CCC)[CH2]CCC,AC50,[1],0.0309 µM (active)
same,AC50,[2],0.546 µM (active)
same,AC50,[3],0.497 µM (active)
same,AC50,[5],0.317 µM (active)
same,AC50,[7],0.334 µM (active)
same,outcome,[8],inactive
same,outcome,[9],inactive
COP(=S)(OC)SCN1C(=O)c2ccccc2C1=O,AC50,[1],52.6 µM (active)
same,outcome,[4],inactive
same,outcome,[5],inactive
same,outcome,[10],inactive
CO[C@@H]1[C@H](OC(=O)NC(=O)CCl)CC[C@]2(CO2)[C@H]1[C@@]1(C)O[C@@H]1CC=C(C)C,outcome,[1],inactive
same,AC50,[2],0.039 µM (active)
same,AC50,[3],0.0656 µM (active)
same,outcome,[5],inactive
same,AC50,[11],1.63 nM (active) and 120 nM (active)
same,AC50,[12],0.00608 µM (active)
same,outcome,[12],inactive
same,outcome,[13],inactive
same,AC50,[14],22.8 nM (active) and 5 µM (active)
same,outcome,[15],inactive
same,outcome,[16],inactive
same,outcome,[17],inactive
same,outcome,[18],inactive
same,outcome,[6],inactive
CC(C)(C)C(O)(CCc1ccc(Cl)cc1)Cn1cncn1 (stereo not given),AC50,[1],52 µM (active)
same,AC50,[2],30.1 µM (active)
same,AC50,[3],45 µM (active)
same,outcome,[4],inactive
same,outcome,[5],inactive
CCCCCCCCCCCCCN1CC(C)OC(C)C1 (stereo not given),AC50,[1],90.1 µM (active)
same,AC50,[2],2.78 µM (active)
same,AC50,[3],2.62 µM (active)
same,outcome,[4],inactive
same,outcome,[5],inactive
Brc1ccc(Oc2ccccc2)cc1,AC50,[1],44.7 µM (active)
same,outcome,[2],inactive
same,outcome,[3],inactive
same,outcome,[4],inactive
same,outcome,[5],inactive
OCCOCCO,outcome,[1],inactive
same,outcome,[5],inactive
C[C@]12C=CC3=C4CCC(=O)C=C4CC[C@H]3[C@@H]1CC[C@@H]2O,AC50,[1],31 µM (active)
same,outcome,[4],inactive
same,AC50,[5],118 µM (active)
same,outcome,[6],inactive
same,AC50,[7],0.00303 µM (active)
same,AC50,[19],0.0124 µM (active)
same,AC50,[8],0.0325 µM (active)
same,outcome,[20],inactive
same,outcome,[9],inactive
Nc1cc(Cl)cc(C(=O)O)c1Cl,outcome,[1],inactive
same,outcome,[5],inactive
same,outcome,[6],inactive
CC(O)CCO (stereo not given),outcome,[1],inactive
same,outcome,[5],inactive
C[N+](C)(C)CC1CO1 (stereo not given),AC50,[2],11 µM (active)
same,AC50,[3],16.5 µM (active)
same,outcome,[5],inactive

# Source: PubChem BioAssay (EPA / NIEHS)
